Measured values from PubChem BioAssay (NCI).
About 83,000 compounds went through this panel and 20% of them were active in at least one assay; those are over-represented in the sample as a whole.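 Activity criterion: percent growth below 10, measured after cells in 96-well plates were exposed to a single compound concentration for 48 hours.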 A number with no mark means an inactive call. Activity calls are given as the source filed them.

Columns and labels:
Assay in all cases: NCI-60 one-dose screen, 48 h (100 = growth as untreated, 0 = no growth, -100 = all killed)
NCI-H23 lung = conditions: 10 µM unless noted
NCI-H322M lung = conditions: 10 µM unless noted
HOP-62 NSCLC = conditions: 10 µM unless noted
NCI-H522 lung = conditions: 10 µM
A549/ATCC NSCLC = conditions: 10 µM unless noted
786-0 renal = conditions: 10 µM unless noted
COLO 205 colon = conditions: 10 µM unless noted
DU-145 prostate = conditions: 10 µM unless noted
K-562 leukemia = conditions: 10 µM unless noted
MDA-MB-231 breast = conditions: 10 µM unless noted
RXF 393 renal = conditions: 10 µM unless noted
SF-268 CNS = conditions: 10 µM unless noted
SF-539 CNS = conditions: 10 µM unless noted
UACC-257 melanoma = conditions: 10 µM unless noted
M14 melanoma = conditions: 10 µM unless noted
NCI-H460 lung = conditions: 10 µM unless noted
HOP-92 NSCLC = conditions: 10 µM unless noted
MALME-3M melanoma = conditions: 10 µM unless noted
SF-295 CNS = conditions: 10 µM unless noted
NCI-H226 lung = conditions: 10 µM

Compound	growth (NCI-H23 lung) [%]	growth (NCI-H322M lung) [%]	growth (HOP-62 NSCLC) [%]	growth (NCI-H522 lung) [%]	growth (A549/ATCC NSCLC) [%]	growth (786-0 renal) [%]	growth (COLO 205 colon) [%]	growth (DU-145 prostate)	growth (K-562 leukemia)	growth (MDA-MB-231 breast) [%]	growth (RXF 393 renal)	growth (SF-268 CNS) [%]	growth (SF-539 CNS)	growth (UACC-257 melanoma) [%]	growth (M14 melanoma) [%]	growth (NCI-H460 lung)	growth (HOP-92 NSCLC) [%]	growth (MALME-3M melanoma) [%]	growth (SF-295 CNS)	growth (NCI-H226 lung) [%]
COc1ccc(Nc2[nH]n(C3=Nc4ccccc4Sc4ccccc43)c(=O)c2C#N)cc1	28.3	89.1	75.9	29.6	55.2	64.7	15.1	67%	51.9%	51.2	59.3%	67.2	45.6%	36.3	55.9					
Clc1ccc(C2=Nc3cccc4cccc(c34)N2)cc1Cl	76.9	103		62	99.6	111	100	110%		97.4	-5.75% (active)		108%	93.6	103	100%	92.9	102	112%	
O=c1onc(-c2ccccc2)c2ccccc12	104		117	101	109	105	119	113%	105%	97	90.5%	113	122%	120	118	109%	95.4	121	101%	
CCCCc1ccc(NC(=O)C(F)(F)F)cc1	106		102	82	102	91.8	107	100%	85.8%	99.8	93.4%	83.9	100%	110	105	108%	104	140	105%	
CN1CCN(c2nc(-c3ccncc3)nc3sc4c(c23)CCCCCC4)CC1	73	86.6	71		69		52.8	91%	35.5%	49.2		61.2	54.4%		105	84.3%		76.8	57.2%	
CCOC(=O)n1cc(C2=C(c3cn(C)c4ccccc34)COC2=O)c2ccccc21	30	47.4			22.6	27.5		-14.3% (active)	5.86% (active)	25.5	19.6%	26	-16.3% (active)	55.1	20.1	3.7% (active)	37.9	37.2	1.58% (active)	
Cn1c(=O)c2c(-c3ccccc3F)n(-c3ccc4c(c3)OCO4)cc2n(C)c1=O	95.2		102	91.5	99.8	102	106	110%	78.7%	77.1	83.3%	97.4	92.7%	117	117	99.4%		141	87.9%	
Cc1cc(O)cc2c1[C@H]1CC[C@]3(C)[C@@H](O)CC[C@H]3[C@@H]1C=C2	90.5		74.5	43.2	86.9	99.5		113%		80.9		92.2	98.4%	85.2	77.5	104%	105			
CN1CCN(C)c2cncc(Br)c2C1=O	101		110	93.5	104			114%	102%	106	105%	102	109%	90.3		105%	91.8	99.3	-85% (active)	
Cc1nn2c(-c3nc4ccc(Cl)cc4[nH]3)c(-c3ccc(F)cc3)nc2s1	98.2		115	99.9	80.1	93.8	108	104%	88.6%	116	96.6%	101	97.1%	92.9	95.4	97.5%	91	128		
O=C(CCc1nnc2sc(-c3ccccc3)nn12)c1nc2ccccc2[nH]1	79.7		100	91.2	99.3	103	114	106%	5.84% (active)	97.2	107%	116	78.9%	100	96.3	99.8%	49.1	93.7	77.1%	
CCCCc1ccc(C(O)(CCN2CC3CCC(CC3)C2)c2ccccc2)cc1 (configuration not stated)	87.7		106	84.2	96.2	85.9	80.9	99.8%	75.2%	99.1	96.2%	97.1	101%	95.2	91.7	107%	75.4	95.7	102%	
COc1ccc(C2CC(c3cc(OC)c(OC)c(OC)c3)=NN2c2ccc(S(N)(=O)=O)cc2)cc1 (configuration not stated)		67.6	67.3	66.9	44.5	66.6	75.6	85.7%	33.1%	51.3	79.3%	72.9	77.8%	73.7	64.6	58.8%	27.8	101	55.2%	61.9
COc1ccc(OC2=C(C#N)C(=N)N3c4ccccc4Sc4ccccc4C3N2)cc1 (configuration not stated)	87.9	97.5	79.9	97.8	104	105	103	99.7%	148%	60.8	78%	89.2	91.5%	115	105					
O=c1[nH]c(=S)[nH]c(=O)n1Cc1cccc2ccccc12	102	114	106		99.7		120	116%	90.1%	106		107	103%		104	97.6%		97.3	77.4%	
COc1cc(-c2nc3ccccc3o2)cc(CN2CCN(c3ccccc3)CC2)c1O	37.8		47.1	58.4	30.2	90.2		71.8%	40.1%	69.3	107%	83.3	94.7%	86.7	52.5	51%	81.8	63	36.2%	
COc1cc(-c2nc(Nc3nc4ccccc4[nH]3)nc(N)c2C#N)cc(OC)c1OC	87.9	83.2	65.1	20.1	69.6	67.1	32.3	61.8%		53	-1.43% (active)	71.2	58.9%	69.5	53		50.5	65	18.1%	
